Reference: PubChem BioAssay (EPA / NIEHS)
Activity calls are given as the source filed them. How the source made its calls: active means hit-call score of the fitted dose curve at least 0.9, where 1 is the maximum; inactive means score below 0.9.

How the values were obtained:
Conditions in all cases: mRNA level, 48 h; actives raise or lower the signal
[1] = read-out: Apoptosis regulator Bcl-2 (Homo sapiens) (UniProt P10415); experiment: LTEA_HepaRG_BCL2: Life Technologies and Expression Analysis (LTEA) Assay for Bcl-2 gene using HepaRG (AID 2283475)
Method in brief: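 Each chemical was tested in duplicate on HepaRG cultures held in serum-free induction medium for 48 h, highest concentration 100 uM with half-log dilutions. Transcript levels came from multiplexed qRT-PCR, normalised to housekeeping genes; activity was scored in either direction relative to DMSO.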

[2] = read-out: Bcl-2 (BID) gene, BID (gene 637); experiment: LTEA_HepaRG_BID: Life Technologies and Expression Analysis (LTEA) Assay for Bcl-2 (BID) gene using HepaRG (AID 2283476)
Method in brief: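 Assay used HepaRG hepatic cells treated 48 h in serum-free medium with half-log dilutions from 100 uM. Endpoint: BID mRNA, qRT-PCR, normalized to ACTB/GAPDH/POLR2A.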

[3] = read-out: Caspase-3 (Homo sapiens) (UniProt P42574); experiment: LTEA_HepaRG_CASP3: Life Technologies and Expression Analysis (LTEA) Assay for cysteine-aspartic acid protease (CASP3) using HepaRG (AID 2283477)
Method in brief: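 Differentiated HepaRG cells, plated 48 h, were treated in duplicate in serum-free induction medium for 48 h with eight half-log concentrations up to 100 uM in 0.5% DMSO. CASP3 mRNA measured by qRT-PCR, normalized to ACTB, GAPDH, POLR2A.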

[4] = read-out: Cytochrome P450 (CYP24A1), CYP24A1 (gene 1591); experiment: LTEA_HepaRG_CYP24A1: Life Technologies and Expression Analysis (LTEA) Assay for Cytochrome P450 (CYP24A1) using HepaRG (AID 2283478)
Method in brief: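 HepaRG cells plated 48 h, then exposed in duplicate in serum-free induction medium for 48 h to 8-point half-log series from 100 uM in 0.5% DMSO. CYP24A1 mRNA by Fluidigm qRT-PCR, normalized to ACTB, GAPDH, POLR2A; bidirectional fit versus DMSO.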

[5] = read-out: Cytochrome P450 (CYP1A2), CYP1A2 (gene 1544); experiment: LTEA_HepaRG_CYP1A2: Life Technologies and Expression Analysis (LTEA) Assay for Cytochrome P450 (CYP1A2) using HepaRG (AID 2283479)
Method in brief: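 Differentiated human HepaRG cells in serum-free induction medium exposed 48 hours in duplicate to 8 half-log concentrations from 100 uM, 0.5% DMSO. CYP1A2 mRNA quantified by qRT-PCR, normalized to ACTB, GAPDH and POLR2A; bidirectional fitting versus DMSO.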

[6] = read-out: cysteine-aspartic acid protease (CASP8), CASP8 (gene 841); experiment: LTEA_HepaRG_CASP8: Life Technologies and Expression Analysis (LTEA) Assay for cysteine-aspartic acid protease (CASP8) using HepaRG (AID 2283480)
Method in brief: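 qRT-PCR readout of CASP8 mRNA, normalized to three housekeeping genes, after 48 h chemical exposure of HepaRG cells; 8-point half-log series, top 100 uM, 0.5% DMSO vehicle. Bidirectional curve fitting against DMSO baseline.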

[7] = read-out: Cytochrome P450 (CYP2B6), CYP2B6 (gene 1555); experiment: LTEA_HepaRG_CYP2B6: Life Technologies and Expression Analysis (LTEA) Assay for Cytochrome P450 (CYP2B6) using HepaRG (AID 2283481)
Method in brief: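 Differentiated human HepaRG cells in serum-free induction medium, dosed in duplicate for 48 h over 8 half-log concentrations topping at 100 uM (0.5% DMSO). CYP2B6 mRNA measured by TaqMan qRT-PCR, normalized to ACTB, GAPDH, POLR2A; bidirectional fit versus DMSO.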

[8] = read-out: Cytochrome P450 2C19 (Homo sapiens) (UniProt P33261); experiment: LTEA_HepaRG_CYP2C19: Life Technologies and Expression Analysis (LTEA) Assay for CYP2C19 using HepaRG (AID 2283482)
Method in brief: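 Differentiated HepaRG cells in serum-free induction medium exposed 48 h in duplicate, 8 concentrations from 100 uM by half-log steps in 0.5% DMSO. CYP2C19 mRNA measured by TaqMan qRT-PCR, normalized to ACTB, GAPDH, POLR2A. Bidirectional fit versus DMSO.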

[9] = read-out: CYP2C8 (gene 1558); experiment: LTEA_HepaRG_CYP2C8: Life Technologies and Expression Analysis (LTEA) Assay for CYP2C8 using HepaRG (AID 2283483)
Method in brief: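 HepaRG (human liver line), 48 h chemical exposure, 8-pt half-log series from 100 uM, 0.5% DMSO vehicle. Readout: CYP2C8 transcript by qRT-PCR, housekeeping-normalized. Bidirectional fit vs DMSO baseline.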

[10] = read-out: CYP2C9 (gene 1559); experiment: LTEA_HepaRG_CYP2C9: Life Technologies and Expression Analysis (LTEA) Assay for CYP2C9 using HepaRG (AID 2283484)
Method in brief: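 HepaRG, 48 h dosing, 8-pt half-log series, top 100 uM, 0.5% DMSO vehicle. Read-out: CYP2C9 transcript by TaqMan qRT-PCR, housekeeping-normalized (ACTB/GAPDH/POLR2A). Gain or loss fitted vs DMSO baseline.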

[11] = read-out: CYP2E1 (gene 1571); experiment: LTEA_HepaRG_CYP2E1: Life Technologies and Expression Analysis (LTEA) Assay for CYP2E1 using HepaRG (AID 2283485)
Method in brief: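 Assay uses 48 h exposure of HepaRG hepatic cells, eight concentrations to 100 uM. Expression of CYP2E1 is quantified by TaqMan qRT-PCR with ACTB, GAPDH and POLR2A normalization; curves fitted in both directions relative to vehicle.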

[12] = read-out: CYP4A11 (gene 1579); experiment: LTEA_HepaRG_CYP4A11: Life Technologies and Expression Analysis (LTEA) Assay for CYP4A11 using HepaRG (AID 2283486)
Method in brief: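 Differentiated HepaRG cells, 48 h after plating, exposed in duplicate for 48 h to 8 half-log concentrations up to 100 uM in 0.5% DMSO in serum-free induction medium. CYP4A11 mRNA measured by TaqMan qRT-PCR, normalized to ACTB, GAPDH and POLR2A.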

[13] = read-out: DNA damage-inducible transcript 3 (DDIT3), DDIT3 (gene 1649); experiment: LTEA_HepaRG_DDIT3: Life Technologies and Expression Analysis (LTEA) Assay for DNA damage-inducible transcript 3 (DDIT3) using HepaRG (AID 2283488)
Method in brief: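 Eight-point concentration-response (100 uM highest, half-log dilutions) in HepaRG, 48 h, duplicate wells. Endpoint: qRT-PCR mRNA, normalized (ACTB, GAPDH, POLR2A), bidirectional fitting with DMSO as baseline.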

[14] = read-out: Pro-epidermal growth factor (Homo sapiens) (UniProt P01133); experiment: LTEA_HepaRG_EGF: Life Technologies and Expression Analysis (LTEA) Assay for Epidermal growth factor (EGF) using HepaRG (AID 2283489)
Method in brief: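 HepaRG cells (~100,000/well, 48 h pre-culture) exposed in duplicate for 48 h in serum-free induction medium to 8 half-log concentrations up to 100 uM in 0.5% DMSO. EGF mRNA by qRT-PCR, normalized to ACTB/GAPDH/POLR2A; bidirectional fit versus DMSO.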

[15] = read-out: Early growth response protein 1 (EGR1) transcription factor, EGR1 (gene 1958); experiment: LTEA_HepaRG_EGR1: Life Technologies and Expression Analysis (LTEA) Assay for Early growth response protein 1 (EGR1) transcription factor using HepaRG (AID 2283490)
Method in brief: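 HepaRG, 48 h exposure, 8-pt half-log series from 100 uM, 0.5% DMSO vehicle; EGR1 transcript by TaqMan qRT-PCR (Fluidigm array), housekeeping-normalized; bidirectional fit relative to DMSO baseline.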

[16] = read-out: Ezrin (EZR), EZR (gene 7430); experiment: LTEA_HepaRG_EZR: Life Technologies and Expression Analysis (LTEA) Assay for Ezrin (EZR) using HepaRG (AID 2283491)
Method in brief: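 Gain or loss of EZR mRNA is scored relative to 0.5% DMSO in human HepaRG cultures treated 48 h with test chemicals in duplicate, eight half-log concentrations from 100 uM.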

[17] = read-out: Cytochrome P450 3A7 (Homo sapiens) (UniProt P24462); experiment: LTEA_HepaRG_CYP3A7: Life Technologies and Expression Analysis (LTEA) Assay for CYP3A7 using HepaRG (AID 2283492)
Method in brief: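 Differentiated HepaRG cells in serum-free induction medium exposed 48 h in duplicate to 8-point half-log series from 100 uM top in 0.5% DMSO. CYP3A7 mRNA by qRT-PCR, normalized to ACTB/GAPDH/POLR2A, bidirectional fit versus DMSO.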

[18] = read-out: CYP3A5 (gene 1577); experiment: LTEA_HepaRG_CYP3A5: Life Technologies and Expression Analysis (LTEA) Assay for CYP3A5 using HepaRG (AID 2283493)
Method in brief: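 Readout was CYP3A5 mRNA by qRT-PCR. HepaRG cultures were exposed for 48 h in serum-free induction medium to chemicals at up to 100 uM, and responses were fitted in both directions relative to DMSO vehicle.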

[19] = read-out: Fatty Acid-Binding Protein 1 (FABP1), FABP1 (gene 2168); experiment: LTEA_HepaRG_FABP1: Life Technologies and Expression Analysis (LTEA) Assay for Fatty Acid-Binding Protein 1 (FABP1) using HepaRG (AID 2283494)
Method in brief: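 qRT-PCR readout of FABP1 transcript (normalized to three housekeeping genes) after 48 h chemical exposure of HepaRG cells; eight concentrations, half-log steps, max 100 uM, 0.5% DMSO vehicle; gain or loss fitted relative to DMSO baseline.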

Measured: AC50

Apoptosis regulator Bcl-2 (Homo sapiens), sequence (P10415 whole entry, looked up): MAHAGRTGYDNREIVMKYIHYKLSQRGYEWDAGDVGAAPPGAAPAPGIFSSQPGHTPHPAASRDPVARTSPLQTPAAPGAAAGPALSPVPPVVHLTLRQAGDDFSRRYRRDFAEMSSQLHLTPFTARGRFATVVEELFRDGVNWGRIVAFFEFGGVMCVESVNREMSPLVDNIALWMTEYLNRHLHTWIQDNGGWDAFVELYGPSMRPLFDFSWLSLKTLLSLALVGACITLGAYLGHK
Cytochrome P450 2C19 (Homo sapiens), sequence (P33261 whole entry, looked up): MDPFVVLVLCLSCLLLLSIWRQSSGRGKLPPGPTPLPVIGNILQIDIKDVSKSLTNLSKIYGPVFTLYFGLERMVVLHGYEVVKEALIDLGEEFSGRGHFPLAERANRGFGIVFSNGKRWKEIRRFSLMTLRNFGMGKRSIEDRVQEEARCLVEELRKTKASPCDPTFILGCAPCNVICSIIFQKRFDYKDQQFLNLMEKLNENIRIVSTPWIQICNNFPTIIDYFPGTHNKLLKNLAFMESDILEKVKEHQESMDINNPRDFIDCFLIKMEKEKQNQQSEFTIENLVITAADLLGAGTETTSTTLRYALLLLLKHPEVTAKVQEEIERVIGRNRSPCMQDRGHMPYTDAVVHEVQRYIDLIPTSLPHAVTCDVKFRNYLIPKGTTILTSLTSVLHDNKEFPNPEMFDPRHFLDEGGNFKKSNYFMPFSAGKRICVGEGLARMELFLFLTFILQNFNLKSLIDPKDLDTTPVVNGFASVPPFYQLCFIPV
Caspase-3 (Homo sapiens), sequence (P42574 whole entry, looked up): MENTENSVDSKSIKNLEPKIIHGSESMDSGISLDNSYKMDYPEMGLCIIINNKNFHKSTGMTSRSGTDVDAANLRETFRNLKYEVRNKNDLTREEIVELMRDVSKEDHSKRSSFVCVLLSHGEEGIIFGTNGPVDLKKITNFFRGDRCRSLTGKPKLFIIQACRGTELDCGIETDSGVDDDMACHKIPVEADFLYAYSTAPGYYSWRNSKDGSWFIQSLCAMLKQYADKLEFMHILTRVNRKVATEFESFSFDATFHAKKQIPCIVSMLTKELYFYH
Cytochrome P450 3A7 (Homo sapiens), sequence (P24462 whole entry, looked up): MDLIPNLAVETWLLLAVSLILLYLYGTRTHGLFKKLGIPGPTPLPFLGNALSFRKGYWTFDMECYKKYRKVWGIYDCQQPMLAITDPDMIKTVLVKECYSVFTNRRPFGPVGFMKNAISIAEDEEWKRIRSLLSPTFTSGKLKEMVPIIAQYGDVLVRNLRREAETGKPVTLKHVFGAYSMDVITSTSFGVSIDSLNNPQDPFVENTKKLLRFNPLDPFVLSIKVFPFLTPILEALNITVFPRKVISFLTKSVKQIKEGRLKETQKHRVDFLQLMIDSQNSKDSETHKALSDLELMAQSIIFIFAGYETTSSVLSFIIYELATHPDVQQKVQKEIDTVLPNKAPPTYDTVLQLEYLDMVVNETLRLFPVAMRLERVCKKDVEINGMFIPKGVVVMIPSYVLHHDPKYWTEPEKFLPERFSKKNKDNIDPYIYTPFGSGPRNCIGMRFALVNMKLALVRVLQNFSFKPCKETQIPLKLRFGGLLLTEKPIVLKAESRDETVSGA

CCOC(=O)NCCOc1ccc(Oc2ccccc2)cc1
inactive: [2] | [3] | [4] | [6] | [14] | [15] | [16] | [17]
active: [1] 82.1 µM | [5] 84.5 µM | [7] 81.4 µM | [8] 81.6 µM | [9] 81.1 µM | [10] 80 µM | [11] 83.8 µM | [12] 84.1 µM | [13] 89 µM | [18] 84.8 µM | [19] 79.1 µM

CCOC(=O)C(C)Oc1ccc(Oc2cnc3cc(Cl)ccc3n2)cc1 (stereo unspecified)
active: [5] 19.2 µM | [8] 1.24 µM | [11] 20 µM | [12] 43 µM | [17] 0.571 µM | [18] 0.628 µM | [19] 0.388 µM
inactive: all other assays above

CCN(Cc1c(F)cccc1Cl)c1c([N+](=O)[O-])cc(C(F)(F)F)cc1[N+](=O)[O-]
active: [5] 13.3 µM | [7] 12.7 µM | [8] 12.9 µM | [11] 40.9 µM | [12] 36.3 µM | [14] 14 µM | [19] 38.7 µM
inactive: all other assays above

CCCCC(CC)CN1C(=O)C2C3C=CC(C3)C2C1=O (stereo unspecified)
active: [5] 82.3 µM | [7] 88.6 µM | [8] 92 µM | [9] 88.3 µM | [10] 82.6 µM | [11] 43 µM | [12] 36.1 µM | [13] 72.7 µM | [17] 85.7 µM | [19] 72.5 µM
inactive: [1] | [2] | [3] | [4] | [6] | [14] | [15] | [16] | [18]

Cc1nn(C)c(Oc2ccccc2)c1C=NOCc1ccc(C(=O)OC(C)(C)C)cc1
active: [1] 7.02 µM | [5] 2.35 µM | [7] 1.68 µM | [8] 29.2 µM | [9] 25.7 µM | [10] 20.1 µM | [11] 2.75 µM | [12] 2.99 µM | [13] 3.27 µM | [15] 1.22 µM | [16] 3.29 µM | [17] 1.37 µM | [18] 9.26 µM | [19] 7.21 µM
inactive: [2] | [3] | [4] | [6] | [14]

O=C(Nc1ccc([N+](=O)[O-])cc1Cl)c1cc(Cl)ccc1O
active: [1] 3.54 µM | [3] 1.89 µM | [5] 0.744 µM | [6] 12 µM | [7] 3.89 µM | [8] 2.22 µM | [9] 3.94 µM | [10] 3.21 µM | [11] 2.07 µM | [12] 3.41 µM | [13] 3.35 µM | [14] 12.1 µM | [15] 1.76 µM | [18] 7.24 µM | [19] 2.25 µM
inactive: [2] | [4] | [16]

CCN(CC)C(=O)c1cccc(C)c1
active: [7] 3.4 µM | [8] 12.9 µM | [9] 9.19 µM | [10] 3.56 µM | [11] 13.4 µM
not listed: [17]
inactive: all other assays above

N[C@@H](Cc1cc(I)c(Oc2ccc(O)c(I)c2)c(I)c1)C(=O)O
active: [7] 40 µM | [8] 61.6 µM | [9] 46.8 µM | [11] 0.00253 µM | [12] 7.94 µM | [13] 49.7 µM | [19] 40 µM
not listed: [5] | [10] | [17] | [18]
inactive: all other assays above

CC(=O)S[C@@H]1CC2=CC(=O)CC[C@]2(C)[C@H]2CC[C@@]3(C)[C@@H](CC[C@@]34CCC(=O)O4)[C@H]12
inactive: [1] | [2] | [4] | [6] | [13] | [14] | [15]
active: [3] 50 µM | [7] 52.6 µM | [8] 78.3 µM | [9] 82.1 µM | [11] 63 µM | [12] 51.8 µM | [16] 0.387 µM | [18] 50 µM | [19] 54.4 µM

c1ccc2[nH]c(-c3cscn3)nc2c1
active: [5] 23.6 µM | [7] 16.5 µM | [8] 28.6 µM | [11] 50 µM
not listed: [17]
inactive: all other assays above

C#C[C@]1(O)CC[C@H]2[C@@H]3CCC4=CC(=O)CC[C@@H]4[C@H]3CC[C@@]21CC
active: [8] 5.47 µM | [11] 0.00149 µM | [12] 0.0276 µM | [19] 0.713 µM
not listed: [17]
inactive: all other assays above

COc1c(Cl)ccc(Cl)c1C(=O)O
not listed: [14]
inactive: all other assays above
